The whole screen tested about 85,000 compounds, of which about 440 (0.52%) showed an effect of 50% or more. The sample as a whole holds a higher share of strong results than the screen did.
Assay: In vitro enzyme assay to detect hydrolysis of chlorophenol red-beta-D-[…] directly proportional to the number of Toxoplasma stably expressing beta-galactosidase
Format: functional, organism-based, Toxoplasma gondii
Parameters: scale not given: in the data most compounds retested in dose-response had high values

Compound | Percent Effect (50 µM) | Percent Effect (10 µM)
CS(=O)(=O)NCc1ccc(CN2CCCC2=O)cc1 | 69.78% | –
CC(=O)N1CCCCCC1C1CCNCC1 (stereo not given) | -20.88% | –
NCc1cccc(C(F)(F)F)n1 | 30.32% | –
Cc1c[nH]nc1C1CCN(C(=O)C2CCC2)CC1 | – | 14.73%
COc1ccc2cc(C(=O)N(C)C)c(C)nc2c1 | -8.962% | –
CCC1=NC(SCC(=O)c2ccc(C)cc2)c2cc(CC)sc2N1 (stereo not given) | – | 65.66%
CCN(Cc1ccncc1)c1cc(C2CCCNC2)nc(C)n1 (stereo not given) | – | 14.41%
Cc1c(S(=O)(=O)NC2CC2)cc2c(C)cc(=O)n3c2c1CCC3 | – | 69.29%
COc1c(C(=O)N2CCNC(=O)C2)cnc2c1c(C)nn2C | – | 0.4571%
C[C@@H]1CN(C(=O)c2ccc(=O)[nH]c2)C[C@]1(C)O | 3.055% | –
Cc1nnc(SCCNC(=O)CC2C=CS(=O)(=O)C2)s1 (stereo not given) | 45.65% | –
CC(C)(C)OC(=O)NC[C@@H]1CCC[C@H]1N | -4.138% | –
Cc1cc(=O)n(CC(=O)Nc2ccc(Cl)cc2)nc1C | – | 3.812%
CCn1nc(C)c(NC(=O)c2cc(NC(=O)C(C)C)n(C)n2)c1C | – | 1.116%
CCCc1nc(NCCc2ccccc2)c2c(n1)c(C)nn2CC | – | 68.81%
Nc1cc(-c2cccnc2)on1 | -0.8399% | –
CCCNC(=O)c1cc(-c2cnc(N3CCCC3)nc2)cn1C | – | 59.81%
C=C/C=c1\c(=C/C)oc2c(NCc3ccccc3)nc(C)nc12 | – | 54.55%

Compound | Percent Effect (50 µM) | Percent Effect (10 µM)
OCc1nncn1-c1ccccc1 | 12.09% | –
O=C(O)C(F)(F)F.O=S(=O)(C1CC1)N1CCOCC2(CCN(c3ccccn3)C2)C1 (stereo not given) | – | -7.77%
Cc1n[nH]c(SCCN)n1 | 7.335% | –
COC[C@@H]1CCC[C@@]12CN(Cc1ccco1)CCO2.O=C(O)C(F)(F)F | – | -11.03%
CCCc1nnc(NCc2cccnc2)o1 | -5.41% | –
Clc1ccccc1C1(c2ccnc(CC3CC3)n2)CCNCC1 | – | 35.91%
CC(=O)NC(C(=O)N(C)Cc1cccs1)C(C)C (stereo not given) | 4.166% | –
Cn1ncc(C(=O)N2CCOCC2)c1Cl | – | 29.02%
c1cnc(-c2nn3c(CN4CCCCC4)nnc3s2)cn1 | – | 70.51%
O=S(=O)(NCC1(O)CCOc2ccccc21)c1ccc(Br)s1 (stereo not given) | – | 53.2%
CN(C)CCNCCC(Cc1ccccc1)C1CCOC(C)(C)C1.O=C(O)C(=O)O (stereo not given) | – | 9.919%
Cc1ccc2c(c1)C(=O)NCC2 | -9.759% | –
COC(=O)CC(NC(=O)c1cc(C)n[nH]1)C1CC1 (stereo not given) | 5.421% | –
CCCC(C)C(=O)N1CCOCC1 (stereo not given) | -3.427% | –
COC(=O)CCN1CCNC(=O)C1c1cccs1 (stereo not given) | -1.577% | –
COCC(C)NC(=O)CCn1cnc2sccc2c1=O (stereo not given) | -6.543% | –
COc1ccc(C)cc1CNC(=O)C1=NN(c2ccccc2)C(=O)CN1 | – | 14.43%

— ChEMBL document CHEMBL3988442, “University of Dundee, Small-Polar-MMV Screening Library” (2021)
